HIV Env fusion = inhibitors of HIV Env-mediated cell fusion | HeLa-JRFL Env/CEM21 cell fusion, luciferase | inhibition, % at 12.3 µM | hit rate 1.1% among 360,000 | AID 651610;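 active = mean replicate inhibition score of at least 50 and every replicate individually at or above 50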;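 also: 0% = plate neutral controls and 100% = maraviroc near 300 nM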
miR-122 sensor = inhibitors of miR-122 in Huh7 cells. Huh7 miR-122 Renilla luciferase sensor, 48 h; neutral wells = 0, positive control = 100. activation (reporter increase), % at 12.5 µM. hit rate 0.3% among 340,000. AID 602342;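 active = mean replicate activation score at least 90 and every replicate individually at or above 90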;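 also: higher luciferase means less miR-122 activity so hits act as miR-122 inhibitors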
EWS-Fli block = EWS/Fli transcriptional activity inhibition; A673 NR0B1-luciferase reporter, viability-normalised; inhibition, % at 12.6 µM; hit rate 0.67% among 350,000; AID 651661;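 active = mean inhibition of at least 50% after viability correction, with every replicate also passing that limit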;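 also: firefly luciferase signal divided by Alamar Blue viability fluorescence both relative to DMSO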
PAX8 inh HTS = PAX8 transcriptional activity inhibition. RMG-I TPO-luciferase reporter, SteadyGlo, 24 h. inhibition, % at 12.6 µM. hit rate 1.2% among 360,000. AID 652154;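 active = mean replicate inhibition at least 60% with every replicate also reaching 60%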;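 also: luciferase light reporting Pax8 driven TPO promoter activity; plate controls were median of neutral control wells for no effect and mitoxantrone controls for full effect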
INS-1E GSIS act = GLuc luminescence reporter in INS-1E cells, primary screen for activators of glucose-dependent secretion of insulin; INS-1E GLuc reporter insulin secretion, 2-3 h; activation, % at 16.6 µM; hit rate 0.61% among 370,000; AID 743287;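 active = lowest replicate activation of at least 40%, so every replicate reaches that level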;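 also: 0% = median of neutral control wells and 100% = median of IBMX positive control wells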
Statin myotox sup = suppression of simvastatin myotoxicity; C2C12 myotubes + simvastatin, ATP luminescence, 48 h; scaled: DMSO 0, geranylgeraniol control 100; rescue of ATP level, % at 7.49 µM; hit rate 0.78% among 330,000; AID 602340;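 active = mean ATP rescue above about 67%, or every replicate alone reaching that limit, limit read from the data, passing the limit was not always enough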;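 also: myotubes were challenged with 10 µM simvastatin during compound exposure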
Active calls of the source: *; . = no result given; ! = not active in a repeat; [ ] = another dose, or the depositor's remark. Only some compounds are listed: those with a hit (about 3.1% of all), similar ones and a draw of the others.

SMILES | HIV Env fusion | miR-122 sensor | EWS-Fli block | PAX8 inh HTS | INS-1E GSIS act | Statin myotox sup
NC12CC3CC(C1)CC(CC(=O)O)(C3)C2 | -2 | -3 | 11 | -16 | 11 | -6
C/C=C/c1cnc2c(c1)C(=O)N([C@H](C)CO)C[C@H](C)[C@@H](CN(C)C(=O)NC1CCCC1)O2 | 4[16.7 µM] | -2[16.7 µM] | -10 | . | 27 | 8
CCNC(=O)CC1SC(=Nc2ccc(C)cc2)N(CC)C1=O (stereo not drawn) | -28 | -2 | . | -9 | . | -1
CCCC#Cc1ccc2c(c1)O[C@H](CN(C)Cc1ccc3c(c1)OCO3)[C@H](C)CN([C@H](C)CO)S2(=O)=O | 56*[16.7 µM] | 12[16.7 µM] | 11 | . | -19 | 0
CCN(CC)c1ccc(/C=N/NC(=O)c2nnn(-c3nonc3N)c2C(C)C)c(O)c1 | 62* | 10 | . | 85* | 3 | -49
COC(=O)[C@H]1[C@H](CO)[C@H]2Cn3c(ccc(-c4ccccc4F)c3=O)[C@H]2N1C(=O)c1cnccn1 | . | 7[16.7 µM] | 3 | 2 | -5 | 1
CCOC(=O)NC1CCc2cc(OC)c(OC)c(OC)c2-c2ccc(SC)c(=O)cc21 (stereo not drawn) | -181 | . | 35 | 83* | -9 | .
CCCCN(CCCNC(=O)c1ccc(CS(=O)(=O)c2c(Cl)cccc2Cl)o1)Cc1ccccc1 | 12 | -8 | . | 12 | -37 | -7
CCc1c(C(=O)Nc2ccc(C)c(C)c2)[nH]c(C)c1C(C)=O | -20 | 27 | -85 | -93 | 114* | 0
COc1ccccc1CNS(=O)(=O)c1cc(-c2cc(C)no2)ccc1C(C)C | -6 | 107* | 3 | 17 | 46* | 3
C[C@H](CO)N1C[C@H](C)[C@H](CN(C)C(=O)Nc2ccc(F)cc2)OCCCC[C@H](C)Oc2ccc(NC(=O)Cc3ccccc3)cc2C1=O | -89[16.7 µM] | 3[16.7 µM] | -8 | -3 | -23 | 107*
C#CCOCCOCCOCCNc1nc(N2CCN(C(=O)CCCCCCCCCCNC(=O)[C@H]([C@@H](C)CC)n3cc(CCCCCN)nn3)CC2)nc(N2CCN(C(=O)CCCCCCCCCCNC(=O)[C@H](CO)n3cc(CCCCCN)nn3)CC2)n1 | . | . | . | . | . | -38
C[C@H]1CCCCO[C@H](CN(C)C(=O)Nc2ccc(C(F)(F)F)cc2)[C@@H](C)CN([C@@H](C)CO)C(=O)c2cc(NC(=O)c3ccncc3)ccc2O1 | 56*[16.7 µM] | 3[16.7 µM] | 11 | 93* | -26 | .
C/C=C/c1ccc([C@H]2[C@@H](CN(C)C(=O)C3CC3)N(C(=O)C3CC3)[C@H]2CO)cc1 | . | 0[16.7 µM] | 2 | 7 | -8 | -18
COc1ccc(NC(=O)N(C)C[C@@H]2Oc3ccc(NC(=O)c4ccncc4)cc3C(=O)N([C@@H](C)CO)C[C@H]2C)cc1 | -1[16.7 µM] | 3[16.7 µM] | -16 | 4 | 12 | -17
O=C(CN1CCN(Cc2ccccc2F)C1=O)NC1CCCC1 | -5 | 10 | 6 | -1 | . | -3
CC1=C(C(=O)OCc2ccccc2)C(c2cccnc2)c2c(n(C)c(=O)n(C)c2=O)N1 (stereo not drawn) | . | 10 | 13 | 13 | 42*! | 4
CCOC(=O)CC1(CC)Oc2ccccc2N1S(=O)(=O)c1ccc(C)cc1 (stereo not drawn) | 64* | . | 5 | 10 | -19 | .
COc1ccc(-c2ccc(N3C(c4cc(OC)cc(OC)c4)=Cc4ccc(OC)cc4C3CC(C)=O)cc2)cc1 (stereo not drawn) | 23 | . | 0 | 63* | -6 | .
COCCNC(=O)C[C@@H]1CC[C@H]2[C@H](COc3ccc(NC(=O)Nc4ccccc4)cc3C(=O)N2C)O1 | -22[16.7 µM] | 7[16.7 µM] | 0 | 9 | 4 | 9
CC(=O)Nc1ccc(S(=O)(=O)NCCc2ccc(S(N)(=O)=O)cc2)cc1 | -48 | 226* | . | 5 | 19 | 0
COc1ccc(N2C(c3ccsc3)=Cc3cc4c(cc3C2c2c[nH]c3ccccc23)OCO4)cc1 (stereo not drawn) | 5 | . | 11 | 73* | -52 | .
CC(C)NC(=O)Nc1cccc2c1O[C@H](CN(C)Cc1ccc(-c3ccccc3)cc1)[C@@H](C)CN([C@@H](C)CO)C2=O | 19[16.7 µM] | 0[16.7 µM] | 0 | -9 | -10 | 66*
COc1cccc(CNC(=O)C[C@@H]2C=C[C@@H](NC(=O)C3CCOCC3)[C@@H](CO)O2)c1 | 3[16.7 µM] | . | -3 | -12 | 7 | 2
CCn1c2ccccc2c2cc(CNCc3ccc(OC)cc3OC)ccc21 | 56* | . | 38 | 18 | 5 | .
SMILES | HIV Env fusion | miR-122 sensor | EWS-Fli block | PAX8 inh HTS | INS-1E GSIS act | Statin myotox sup
Cc1noc(C)c1S(=O)(=O)N(C)C[C@H]1OCCCC[C@@H](C)Oc2ccc(NC(=O)Nc3ccccc3)cc2C(=O)N([C@@H](C)CO)C[C@H]1C | -63[16.7 µM] | 3[16.7 µM] | 4 | 6 | -9 | .
CC1CCCCN1C(=O)c1ccc(C(=O)N2CCCCC2C)cc1 (stereo not drawn) | -17 | 0 | . | . | 0 | -1
COc1ccc(CCNC(=O)COC(=O)c2cccn2C)cc1 | 78* | -4 | -8 | -19 | 19 | 5
O=C1O[C@@H](Cc2ccccc2)[C@H]2[C@@H]3C=CCCC=C3CN2C12CCCC2 | -13[16.7 µM] | . | -7 | 14 | . | .
COc1ccc(NC(=O)Nc2ccc3c(c2)[C@H]2C[C@@H](CC(=O)NC4CCCC4)O[C@@H](CO)[C@H]2O3)cc1 | -1[16.7 µM] | 8[16.7 µM] | -2 | -8 | 3 | 7
O=C(NC1CCC1)[C@H]1[C@H](CO)[C@H]2Cn3c(ccc(-c4ccncc4)c3=O)[C@H]2N1CCc1ccccc1 | . | . | 1 | 10 | -4 | .
O=C(C[C@H]1C[C@@H]2c3cc(NC(=O)C4CCC4)ccc3O[C@@H]2[C@@H](CO)O1)NCc1ccc2c(c1)OCO2 | 86*[16.7 µM] | -1[16.7 µM] | -6 | 6 | -11 | 0
O=C(Cc1ccccc1)N1CC[C@@H]2[C@H](CO)Nc3ccc(C4=CCCCC4)cc3[C@@H]21 | . | -11[16.7 µM] | 5 | 59 | 7 | -7
Cc1ccc(S(=O)(=O)Nc2ccc3c(c2)C(=O)N([C@@H](C)CO)C[C@@H](C)[C@H](CN(C)Cc2ccc(Cl)c(Cl)c2)O3)cc1 | . | 0[16.7 µM] | 2 | . | -7 | 95*
O=C(Nc1ccc2c(c1)OCCO2)c1cccnc1Oc1ccccc1 | 2 | 2 | 5 | 9 | 53 | 21
O=C(C[C@@H]1CC[C@@H](NC(=O)C2CC2)[C@H](CO)O1)Nc1nccs1 | 22[16.7 µM] | . | -3 | -24 | 18 | -2
O=S(=O)(Nc1ccc2ccccc2c1)c1ccccc1 | -1 | 170* | . | 10 | -23 | 13
C[C@H]1CN([C@@H](C)CO)C(=O)c2cc(NC(=O)Cn3cnnn3)ccc2O[C@H]1CN(C)Cc1ccncc1 | . | 0[16.7 µM] | 2 | 2 | 15 | -17
CC(C)(C)N1C(=O)[C@H]2[C@@H](c3ccc(Br)cc3)N3C(=O)N(c4ccccc4)C(=O)[C@@]3(C)[C@H]2C1=O | 104* | 1 | 25 | 5 | -25 | 4
COc1ccc(C(=O)c2nc3c(n2O)CCCC3)cc1OC | . | -2 | . | . | 16 | 122*
CCCc1cn(CC[C@@H]2CC[C@@H](NS(=O)(=O)c3ccccc3Cl)[C@H](CO)O2)nn1 | -68[16.7 µM] | . | 1 | 3 | 0 | 2
Cc1ccc(-c2ccc3c(c2)O[C@@H](CN(C)Cc2ccccn2)[C@@H](C)CN([C@@H](C)CO)S3(=O)=O)cc1 | 14[16.7 µM] | 3[16.7 µM] | 11 | . | -32 | -5
C[C@@H]1CCCCO[C@H](CN(C)S(=O)(=O)c2cccs2)[C@@H](C)CN([C@H](C)CO)C(=O)c2cc(NC(=O)Nc3cccc4ccccc34)ccc2O1 | 20[16.7 µM] | -2[16.7 µM] | -11 | 14 | 9 | 1
O=C(Nc1cccc(S(=O)(=O)NCc2ccco2)c1)c1cc(-c2ccccc2)nc2ccccc12 | 28 | . | 17 | 76* | 9 | .
CN(Cc1c(C(=O)N/N=C/c2ccccc2O)nnn1-c1nonc1N)C1CCCCC1 | -2 | 10 | 5 | 70* | 518* | 18
COC(=O)c1ccc(NC(=O)c2ccc(CN3CCOCC3)cc2)cc1 | 84* | -7 | . | . | 22 | -17
O=C(C1CCCC1)N1C[C@H]2[C@@H](c3ccccc31)[C@H](CO)N2C(=O)Nc1cccc(F)c1 | . | -33[16.7 µM] | -1 | 0 | -17 | -7
C[C@@H]1CN([C@H](C)CO)C(=O)c2cccc(NC(=O)Nc3ccccc3)c2O[C@H]1CN(C)Cc1ccc(C(=O)Nc2ccccc2N)cc1 | 1[16.7 µM] | 18[16.7 µM] | 47 | 33 | 0 | 113*

Compound activity (PubChem BioAssay)
